# Where a name gives a salt, the structure may show the parent alone.
# Tested on: MCF10A
# Assay: perturbation Mahalanobis distance of morphological profile vs DMSO controls (Mahalanobis distance (SD units)); higher = stronger morphological change, active = 7 or more
# Conditions: screen batch: Batch1_Mahalanobis_Distance; 72 h
# Procedure: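 MCF10A cells were seeded onto drugs dispensed acoustically into 384-well plates, using one dose per drug chosen from its human peak plasma concentration, and incubated for 72 h at 37 °C. Cells were stained for DNA, tubulin and mitochondria and imaged; 78 CellProfiler features were extracted, plate-normalised and compared with DMSO wells.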
row,SMILES,perturbation Mahalanobis distance
1,CC(c1cc2ccccc2s1)N(O)C(N)=O (stereo not given) [Zileuton] (105.4 µM),3.71 (inactive)
2,Nc1ccn([C@H]2CC[C@@H](CO)O2)c(=O)n1 [Zalcitabine] (2.4 µM),2.44 (inactive)
3,CC1CNc2c(cccc2S(=O)(=O)N[C@@H](CCCN=C(N)N)C(=O)N2CC[C@@H](C)C[C@@H]2C(=O)O)C1 (stereo not given in full) [Argatroban] (6.9 µM),3.61 (inactive)
4,CO[C@@H]1[C@@H](OC(N)=O)[C@@H](O)[C@H](Oc2ccc3c(=O)c(NC(=O)c4ccc(O)c(CC=C(C)C)c4)c(O)oc3c2C)OC1(C)C [Novobiocin] (90.8 µM),5.81 (inactive)
5,Nc1nc2ccc(OC(F)(F)F)cc2s1 [Riluzole] (4.3 µM),2.51 (inactive)
6,Cc1cn[nH]c1 [Fomepizole] (299.6 µM),2.14 (inactive)
7,C[C@](N)(Cc1ccc(O)cc1)C(=O)O [Metyrosine] (71.7 µM),3.87 (inactive)
8,Nc1nc(=O)c2ncn(COC(CO)CO)c2[nH]1 [Ganciclovir] (98 µM),3.22 (inactive)
9,c1ccc(CC2=NCCN2)cc1 [Tolazoline] (25 µM),2.21 (inactive)
10,Cc1ccc(NC(=O)c2ccc(CN3CCN(C)CC3)cc2)cc1Nc1nccc(-c2cccnc2)n1 [Imatinib] (14 µM),4.06 (inactive)
11,COc1cc(Cc2cnc(N)nc2N)cc(OC)c1OC [Trimethoprim] (43.1 µM),4.35 (inactive)
12,COc1cc(N)c(Cl)cc1C(=O)NC1CCN(CCCOc2ccc(F)cc2)CC1OC (stereo not given) [Cisapride] (0.85 µM),3.31 (inactive)
13,COc1cc2nc(N3CCN(C(=O)C4CCCO4)CC3)nc(N)c2cc1OC (stereo not given) [Terazosin] (1 µM),2.35 (inactive)
14,Cc1nc(-c2ccc(OCC(C)C)c(C#N)c2)sc1C(=O)O [Febuxostat] (178 µM),2.73 (inactive)
15,CCC(CC)O[C@@H]1C=C(C(=O)O)C[C@H](N)[C@H]1NC(C)=O [Oseltamivir Acid] (6.45 µM),2.37 (inactive)
16,O=c1ncnc2[nH][nH]cc1-2 [Allopurinol] (139.6 µM),2.93 (inactive)
17,CNC(=O)c1cc(Oc2ccc(NC(=O)Nc3ccc(Cl)c(C(F)(F)F)c3)cc2)ccn1 [Sorafenib] (10.76 µM),2.94 (inactive)
18,c1ccc([C@H]2CN3CCSC3=N2)cc1 [Levamisole] (11.7 µM),2.32 (inactive)
19,CC[N+](C)(C)Cc1ccccc1Br [Bretylium Tosylate] (84.1 µM),2.48 (inactive)
20,COc1cc(C(=O)NS(=O)(=O)c2ccccc2C)ccc1Cc1cn(C)c2ccc(NC(=O)OC3CCCC3)cc12 [Zafirlukast] (0.26 µM),2.19 (inactive)

# Same assay, conditions: screen batch: Batch2_Mahalanobis_Distance; 72 h
row,SMILES,perturbation Mahalanobis distance
1,CC(c1cc2ccccc2s1)N(O)C(N)=O (stereo not given) [Zileuton] (105.4 µM),5.1 (inactive)
2,Nc1ccn([C@H]2CC[C@@H](CO)O2)c(=O)n1 [Zalcitabine] (2.4 µM),3.2 (inactive)
3,CC1CNc2c(cccc2S(=O)(=O)N[C@@H](CCCN=C(N)N)C(=O)N2CC[C@@H](C)C[C@@H]2C(=O)O)C1 (stereo not given in full) [Argatroban] (6.9 µM),2.75 (inactive)
4,CO[C@@H]1[C@@H](OC(N)=O)[C@@H](O)[C@H](Oc2ccc3c(=O)c(NC(=O)c4ccc(O)c(CC=C(C)C)c4)c(O)oc3c2C)OC1(C)C [Novobiocin] (90.8 µM),6.6 (inactive)
5,Nc1nc2ccc(OC(F)(F)F)cc2s1 [Riluzole] (4.3 µM),3.82 (inactive)
6,Cc1cn[nH]c1 [Fomepizole] (299.6 µM),3.81 (inactive)
7,C[C@](N)(Cc1ccc(O)cc1)C(=O)O [Metyrosine] (71.7 µM),3.02 (inactive)
8,Nc1nc(=O)c2ncn(COC(CO)CO)c2[nH]1 [Ganciclovir] (98 µM),3.75 (inactive)
9,c1ccc(CC2=NCCN2)cc1 [Tolazoline] (25 µM),2.33 (inactive)
10,Cc1ccc(NC(=O)c2ccc(CN3CCN(C)CC3)cc2)cc1Nc1nccc(-c2cccnc2)n1 [Imatinib] (14 µM),6.84 (inactive)
11,COc1cc(Cc2cnc(N)nc2N)cc(OC)c1OC [Trimethoprim] (43.1 µM),3.85 (inactive)
12,COc1cc(N)c(Cl)cc1C(=O)NC1CCN(CCCOc2ccc(F)cc2)CC1OC (stereo not given) [Cisapride] (0.85 µM),2.99 (inactive)
13,COc1cc2nc(N3CCN(C(=O)C4CCCO4)CC3)nc(N)c2cc1OC (stereo not given) [Terazosin] (1 µM),2.82 (inactive)
14,Cc1nc(-c2ccc(OCC(C)C)c(C#N)c2)sc1C(=O)O [Febuxostat] (178 µM),3.22 (inactive)
15,CCC(CC)O[C@@H]1C=C(C(=O)O)C[C@H](N)[C@H]1NC(C)=O [Oseltamivir Acid] (6.45 µM),3.03 (inactive)
16,O=c1ncnc2[nH][nH]cc1-2 [Allopurinol] (139.6 µM),2.89 (inactive)
17,CNC(=O)c1cc(Oc2ccc(NC(=O)Nc3ccc(Cl)c(C(F)(F)F)c3)cc2)ccn1 [Sorafenib] (10.76 µM),2.6 (inactive)
18,c1ccc([C@H]2CN3CCSC3=N2)cc1 [Levamisole] (11.7 µM),2.52 (inactive)
19,CC[N+](C)(C)Cc1ccccc1Br [Bretylium Tosylate] (84.1 µM),2.83 (inactive)
20,COc1cc(C(=O)NS(=O)(=O)c2ccccc2C)ccc1Cc1cn(C)c2ccc(NC(=O)OC3CCCC3)cc12 [Zafirlukast] (0.26 µM),1.99 (inactive)
